Key:
Details in all cases: concentration: 1 μM,replicates: in singlicate; n = 1
ASK2 = test system: T1, ASK2
T1 construct: gene MAP3K6

AURKA = test system: AURKA
AURKB = test system: AURKB
AURKC = test system: AURKC
AXL = test system: AXL
BIKE = test system: T2, BIKE
T2 construct: gene BMP2K

BLK = test system: BLK
BMPR1A = test system: BMPR1A
BMPR1B = test system: BMPR1B
BMPR2 = test system: BMPR2
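Also: KINOMEscan kinase panel screen.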

Row | SMILES | %Inh (ASK2) | %Inh (AURKA) | %Inh (AURKB) | %Inh (AURKC) | %Inh (AXL) | %Inh (BIKE) | %Inh (BLK) | %Inh (BMPR1A) | %Inh (BMPR1B) | %Inh (BMPR2)
1 | C[C@@H](Oc1cc(-n2cnc3cc(-c4ccncc4)ccc32)sc1C(N)=O)c1ccccc1Cl [GSK479719] | 8% | 0% | 48% | 100% | 89% | 98.6% | 0% | 0% | 0% | 0%
2 | O=C(Nc1n[nH]c2cc(-c3ccco3)ccc12)C1CC1 [SB-737447] | 4% | 46% | 12% | 34% | 0% | 53% | 0% | 0% | 14% | 0%
3 | CS(=O)(=O)c1cccc(CNc2nc(Nc3ccc4c(c3)[C@@H]3C[C@@H]4CNC3=O)ncc2C(F)(F)F)c1 | 0% | 99.4% | 95.7% | 73% | 93.2% | 96.2% | 30% | 0% | 0% | 0%
4 | C[C@@H](Oc1cc(-n2cnc3ccc(-c4ccncc4)cc32)sc1C(N)=O)c1ccccc1Cl [GSK483724] | 0% | 0% | 19% | 50% | 32% | 92.9% | 31% | 0% | 0% | 3%
5 | NC(=O)Nc1sc(-c2ccc(F)cc2)cc1C(N)=O [GW789449] | 0% | 55% | 83% | 85% | 40% | 98.2% | 46% | 6% | 11% | 78%
6 | CCN1CCN(CCCC(=O)Nc2n[nH]c3nc(-c4ccc(O)cc4)c(Br)cc23)CC1 [SB-731579] | 49% | 0% | 5% | 0% | 57% | 9% | 0% | 0% | 15% | 12%
7 | CNC(=O)c1ccccc1Nc1nc(Nc2cccc(CS(C)(=O)=O)c2)ncc1C.O=CO [GSK1520489] | 13% | 100% | 99.9% | 96.8% | 100% | 99.2% | 99.6% | 0% | 99.9% | 99.3%
8 | CCOC(=O)N1CCC(n2cnc(-c3ccc(F)cc3)c2-c2ccnc(N)n2)CC1 [SB-219952] | 0% | 19% | 37% | 19% | 19% | 4% | 1% | 10% | 0% | 22%
9 | COC(=O)Nc1nc2cc(Oc3ccc(NC(=O)Nc4cc(C(F)(F)F)ccc4Cl)cc3)ccc2[nH]1.Cl [GW697465] | 0% | 0% | 86% | 53% | 98% | 8% | 63% | 0% | 0% | 21%
10 | Nc1nccc(-c2ccc3c(N)n[nH]c3c2)n1 [GSK1034945] | 0% | 0% | 0% | 51% | 0% | 94.4% | 25% | 12% | 87% | 0%
11 | Cc1ccc2c(-c3ccnc(Nc4ccc(C(F)(F)F)cc4)n3)cnn2n1 [GW819776] | 0% | 11% | 32% | 4% | 0% | 12% | 0% | 13% | 0% | 32%
12 | Cl.Nc1n[nH]c2cc(-c3ccccn3)ccc12 [GSK2189892] | 0% | 0% | 8% | 0% | 0% | 32% | 22% | 0% | 0% | 0%
13 | Cc1ccc(C(=O)Nc2ccc(Oc3ccc4nc(NC(=O)C5CC5)cn4c3)c(F)c2)c(=O)n1-c1ccccc1 | 0% | 0% | 82% | 48% | 84% | 4% | 99.3% | 0% | 0% | 0%
14 | Cn1cc(-c2cccc3c(N)c(C(N)=O)nnc23)cn1 | 33% | 6% | 27% | 53% | 22% | 70% | 6% | 16% | 21% | 72%
15 | c1ccc(Oc2ccc(Nc3ccnc4ccc(-c5ccccn5)cc34)cc2)cc1 [GW407034] | 11% | 6% | 19% | 4% | 0% | 8% | 90.2% | 11% | 0% | 26%
16 | Cn1ccc2ncnc(Oc3ccc(NC(=O)Nc4cncc(C(F)(F)F)c4)c(Cl)c3)c21 | 0% | 0% | 25% | 0% | 59% | 0% | 9% | 0% | 0% | 0%
17 | OCCn1cc(-c2cnc3nnn(Cc4ccc5ncccc5c4)c3n2)cn1 | 0% | 0% | 0% | 0% | 0% | 0% | 4% | 7% | 0% | 0%

Row | SMILES | %Inh (ASK2) | %Inh (AURKA) | %Inh (AURKB) | %Inh (AURKC) | %Inh (AXL) | %Inh (BIKE) | %Inh (BLK) | %Inh (BMPR1A) | %Inh (BMPR1B) | %Inh (BMPR2)
18 | CN(c1ccccc1CNc1nc(Nc2ccc3c(c2)CC(=O)N3)ncc1C(F)(F)F)S(C)(=O)=O | 0% | 97.2% | 98.7% | 84% | 92.4% | 56% | 64% | 12% | 0% | 0%
19 | O=C1NCCc2[nH]c(-c3ccncc3)cc21 | 0% | 28% | 0% | 11% | 8% | 33% | 15% | 27% | 92.9% | 43%
20 | O=C(NCC1CC1)c1ccc(-c2cc(C(=O)NC3CC3)ccc2F)cc1 [GW810445] | 0% | 0% | 4% | 0% | 10% | 0% | 30% | 0% | 0% | 15%
21 | CC(C(=O)NC1CCN(c2ccnc(Nc3ccc(F)cc3)n2)C1)c1ccc(Cl)cc1 (stereo not drawn) [GSK1379713] | 0% | 0% | 36% | 47% | 11% | 16% | 32% | 0% | 0% | 0%
22 | O=C(Nc1cccc(Oc2ccc3nccn3n2)c1)Nc1cccc(C(F)(F)F)c1 | 4% | 0% | 0% | 41% | 35% | 11% | 9% | 0% | 0% | 0%
23 | O=C(NOCC1CC1)c1cc(Br)c(F)c(F)c1Nc1ccc(I)cc1Cl | 0% | 0% | 1% | 0% | 2% | 0% | 0% | 0% | 0% | 0%
24 | CC(C)S(=O)(=O)N1CCN(Cc2ccc3c(c2)nc(NC(=O)c2ccsc2)n3C[C@H](O)c2ccccc2)CC1 [GW635815] | 0% | 8% | 0% | 37% | 97.7% | 57% | 65% | 15% | 0% | 50%
25 | Cc1ccc(Nc2ccnc(Nc3ccc4c(c3)CS(=O)(=O)C4)n2)cc1O.Cl [GW579362] | 3% | 100% | 85% | 97.9% | 86% | 99.8% | 99.5% | 85% | 99.8% | 62%
26 | FC(F)(F)c1cc(Br)cc(Nc2nccc(-c3cnn4ncccc34)n2)c1 [GW810578] | 25% | 9% | 16% | 16% | 3% | 29% | 0% | 8% | 7% | 0%
27 | Cc1cccc2c(-c3ccncc3)c(-c3ccc(F)cc3)nn12.Cl [GW461487] | 0% | 7% | 0% | 0% | 0% | 3% | 22% | 0% | 0% | 0%
28 | CS(=O)c1ccc(-c2coc3ccc(-c4n[nH]c(=O)o4)cc23)cc1 (stereo not drawn) | 23% | 13% | 26% | 0% | 3% | 17% | 4% | 10% | 32% | 9%
29 | O=c1[nH]cc(-c2ccc(O)cc2)c2sc(-c3ccncc3)cc12 [GSK1033723] | 0% | 16% | 8% | 8% | 96.1% | 19% | 0% | 0% | 0% | 39%
30 | Cc1nnc(-c2ccc3occ(-c4ccc(S(C)=O)cc4)c3n2)o1 (stereo not drawn) | 0% | 0% | 0% | 0% | 0% | 0% | 0% | 0% | 0% | 0%
31 | CN(c1cccc(CNc2nc(Nc3ccc4c(c3)CC(=O)N4)ncc2C(F)(F)F)c1)S(C)(=O)=O | 0% | 93.8% | 99.4% | 88% | 64% | 95% | 0% | 0% | 0% | 39%
32 | COc1cc2c(Nc3ccc(NC(=O)c4ccccc4)cc3)ncnc2cc1OCCCN1CCOCC1 [GSK301329] | 20% | 94.5% | 95.6% | 70% | 55% | 28% | 96.7% | 0% | 0% | 0%
33 | CC(=O)Nc1ccc(-c2cc3ncnc(SCC(=O)O)c3s2)cc1 | 0% | 4% | 97.1% | 32% | 36% | 19% | 0% | 8% | 0% | 7%
